For 33 molecules, Potency results are on record in PubChem BioAssay (NCATS).

Results filed as inconclusive are left out. Active and inactive are the calls of the source. Unless noted, calls come from the whole dose curve; as a rule, active = well fitted curve in the direction sought with a large enough effect; inconclusive = small, poorly fitted or top-dose-only effect, or another doubt; inactive = no such curve, though single readings can be large; an effect the other way counts as inactive or inconclusive.

In assay [1] the target is Ubiquitin carboxyl-terminal hydrolase 1 (Homo sapiens) (UniProt O94782). Kind of assay: Inhibitors of USP1/UAF1: Pilot qHTS (AID 504865). Note: nearly all actives have a fitted effect of over 35% in size. Note: potency is the fitted concentration of half-maximal effect. In a few lines:
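In 50mM HEPES pH 7.8 containing 0.5mM EDTA, 1mM TCEP, 0.1 mg/ml BSA and 0.01% Tween-20, 1nM USP1/UAF1 is exposed to compound for 15 min, then Ub-Rho (150nM final) is added and fluorescence is read over time.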
A general note: In qHTS, concentration-response curves come from the screen itself.

Assay [2] is described as follows: S16 Schwann cell viability assay (CellTiter-Glo assay) (AID 624031). Note: nearly all actives have a fitted effect of over 70% in size. Note: potency is the fitted concentration of half-maximal effect. The procedure, abridged: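 Native S16 rat Schwann cells in DMEM/10% FBS without phenol red were incubated overnight, then exposed to compounds for 24 h at 37 °C/5% CO2. Viability was read as ATP luminescence (CellTiter-Glo), normalized to no-cell wells and DMSO (0%).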
A short description of assay [3]: S16 Schwann cell PMP22 intronic element beta-lactamase assay (AID 624044; calls by dose curve; note: nearly all actives have a fitted effect of over 15% in size; note: potency is the fitted concentration of half-maximal effect). The conditions noted are these: S16 rat Schwann cells, PMP22 element beta-lactamase FRET, 24 h; ratio activity, negative = inhibition: at 38.3 µM (top of the series). The procedure, abridged: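 Rat S16 Schwann cells with beta-Lac driven by a PMP22 intronic element, compound-treated 24 h at 37 °C. LiveBLAzer FRET B/G read: 460 nm normalized to potassium clavulanate vs DMSO; 535 nm FRET as viability; concentration-effect curves classified.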

Assay [4] relates to DFO2036. The assay can be described thus: qHTS profiling for inhibitors of Plasmodium falciparum proliferation (AID 504749). Note: nearly all actives have a fitted effect of over 60% in size. Note: potency is the fitted concentration of half-maximal effect. The conditions noted are these: P. falciparum in erythrocytes, SYBR Green DNA, 72 h; series mostly up to 28.7 µM. In a few lines: (§1)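 Infected RBCs, 0.3% parasitemia/2.5% Hct final; cpd 72 h, 37 C, 5% CO2; lysis buffer with saponin/triton/SYBR Green I, o/n RT dark; FI 485/535; norm. to artemisinin (0.29 uM) and DMSO.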

The subject of assay [5] is W2. Described as above. The conditions noted are these: P. falciparum in erythrocytes, SYBR Green DNA, 72 h; series mostly up to 28.7 µM. In a few lines:
as §1

Assay [6] can be described thus: S16 Schwann cell PMP22 intronic element firefly luciferase assay (AID 624032). Note: nearly all actives have a fitted effect of over 30% in size. Note: potency is the fitted concentration of half-maximal effect. In a few lines: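 Luciferase reporter of PMP22 intronic-element expression in stably transfected S16 rat Schwann cells, read by ONE-Glo luminescence after 24 h compound exposure at 37 C. Activity scaled between DMSO (0%) and positive-control PTC124; concentration-effect curves quality-classified.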

The target of assay [7] is Cytochrome P450 3A4 (Homo sapiens) (UniProt P08684). The assay can be described thus: qHTS Assay for Inhibitors and Substrates of Cytochrome P450 3A4 (AID 884). Note: nearly all actives have a fitted effect of over 50% in size. The procedure, abridged:
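20 nM human CYP3A4 with 25 uM Luciferin-PPXE (at KM) in 200 mM KPO4, preincubated 10 min with compound; NADPH regeneration started a 60 min RT reaction. Luciferin detected by luminescence, normalized to 57 uM ketoconazole as full inhibition.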

Assay [8] is described as follows: Confirmation and Secondary Assay for Modulators of Hemoglobin Beta Chain Splicing at IVS2 705 locus (AID 930).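 Note: HeLa cells stably expressing the EGFP-705 splicing reporter.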 The procedure, abridged:
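HeLa cells stably carrying EGFP interrupted by mutant beta-globin IVS2-705 intron (CMV-driven) were seeded at 500 cells/well, treated next day with compound for 2 days at 37C; corrected splicing restores EGFP, read as total peak GFP intensity per well.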

Sequence of Ubiquitin carboxyl-terminal hydrolase 1 (Homo sapiens) (O94782 whole entry, looked up): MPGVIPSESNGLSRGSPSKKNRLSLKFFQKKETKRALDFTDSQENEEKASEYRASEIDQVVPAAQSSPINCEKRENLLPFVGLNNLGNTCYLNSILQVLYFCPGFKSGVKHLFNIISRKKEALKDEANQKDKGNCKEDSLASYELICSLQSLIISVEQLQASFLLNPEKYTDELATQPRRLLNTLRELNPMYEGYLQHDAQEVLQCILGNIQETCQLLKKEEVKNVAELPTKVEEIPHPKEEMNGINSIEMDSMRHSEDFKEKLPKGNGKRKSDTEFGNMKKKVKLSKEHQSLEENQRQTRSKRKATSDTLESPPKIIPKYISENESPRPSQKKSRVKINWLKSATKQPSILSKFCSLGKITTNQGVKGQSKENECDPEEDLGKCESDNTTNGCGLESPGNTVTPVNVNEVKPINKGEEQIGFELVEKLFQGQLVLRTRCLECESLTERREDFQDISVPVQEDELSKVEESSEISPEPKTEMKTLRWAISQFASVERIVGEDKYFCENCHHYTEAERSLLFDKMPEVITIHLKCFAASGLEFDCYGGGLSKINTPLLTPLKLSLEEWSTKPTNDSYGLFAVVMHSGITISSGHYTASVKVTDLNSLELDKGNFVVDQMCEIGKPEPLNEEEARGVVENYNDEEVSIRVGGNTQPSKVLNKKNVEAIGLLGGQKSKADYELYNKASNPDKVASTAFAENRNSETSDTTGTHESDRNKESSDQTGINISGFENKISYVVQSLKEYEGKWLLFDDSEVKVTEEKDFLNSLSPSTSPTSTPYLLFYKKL
Sequence of Cytochrome P450 3A4 (Homo sapiens) (P08684 whole entry, looked up): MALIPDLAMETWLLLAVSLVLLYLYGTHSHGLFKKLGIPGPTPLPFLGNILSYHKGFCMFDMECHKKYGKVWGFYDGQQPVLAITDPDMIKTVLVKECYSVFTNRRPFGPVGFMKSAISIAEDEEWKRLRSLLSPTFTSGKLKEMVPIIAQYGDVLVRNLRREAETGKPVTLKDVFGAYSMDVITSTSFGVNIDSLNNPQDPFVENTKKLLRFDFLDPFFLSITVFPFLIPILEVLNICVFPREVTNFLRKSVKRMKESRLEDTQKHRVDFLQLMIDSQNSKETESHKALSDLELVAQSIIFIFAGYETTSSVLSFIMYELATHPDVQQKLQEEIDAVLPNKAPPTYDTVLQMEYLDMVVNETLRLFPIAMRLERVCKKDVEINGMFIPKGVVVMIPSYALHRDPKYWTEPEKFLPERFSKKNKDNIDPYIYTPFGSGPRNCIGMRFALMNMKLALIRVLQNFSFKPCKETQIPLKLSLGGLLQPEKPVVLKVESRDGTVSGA

As for `CC1(C)C2CC[C@]1(C)[C@@H](O)C2`, the Potency entry in assay [1], in assay [2], in assay [3], in assay [4] and in assay [5] was “inactive” in each case.

`NC(C(=O)O)c1ccc(O)cc1` (configuration not stated): the Potency entry in assay [1], in assay [2], in assay [6], in assay [3], in assay [4] and in assay [5] was “inactive” each time.

For the molecule `CC[C@@]1(O)C[C@H](O[C@H]2C[C@@H](N(C)C)[C@@H](O[C@H]3C[C@@H](O)[C@@H](O[C@H]4CCC(=O)[C@@H](C)O4)[C@@H](C)O3)[C@@H](C)O2)c2c(cc3c(c2O)C(=O)c2c(O)cccc2C3=O)[C@H]1C(=O)OC`, the results for the Potency in assay [3], in assay [4] and in assay [5] were 0.199 µM (active), 178 nM (active) and 151 nM (active), respectively.

Take `CC(C)(C)C(=O)OCC(=O)C1CCC2C3CCC4=CC(=O)CCC4(C)C3CCC12C` (configuration not stated): the Potency entry in assay [1], in assay [3], in assay [4] and in assay [5] was “inactive” throughout.

Take `CC(=O)NC1[C@H]([C@H](O)[C@H](O)CO)OC(C(=O)O)=C[C@H]1N=C(N)N` (some centres not stated): the Potency entry in assay [1], in assay [2], in assay [3], in assay [4] and in assay [5] was “inactive” throughout.

For `O=C(OC[C@@H]1O[C@@](O)(COC(=O)c2cccnc2)[C@H](OC(=O)c2cccnc2)[C@H]1OC(=O)c1cccnc1)c1cccnc1`, the Potency result in assay [1], in assay [2], in assay [3], in assay [4] and in assay [5] was “inactive” each time. Besides, the Potency in assay [6] is 2.56 µM (active).

Consider `CC(c1ncncc1F)[C@](O)(Cn1cncn1)c1ccc(F)cc1F` (some centres not stated), for which the Potency entry in assay [1], in assay [2], in assay [6], in assay [3], in assay [4] and in assay [5] was “inactive” in each case.

Consider `C[S+](C)CC[C@H](N)C(=O)O`, for which the Potency result in assay [1], in assay [2], in assay [6], in assay [3], in assay [4] and in assay [5] was “inactive” throughout.

Consider `OCC1O[C@H](O[C@H]2C(O)C(O)C(O)O[C@@H]2CO)C(O)C(O)C1O` (some centres not stated), for which the Potency entry in assay [7], in assay [8], in assay [1], in assay [2], in assay [6] and in assay [4] was “inactive” in each case. The Potency entry in assay [5] is “inactive”.

For the molecule `C[C@H]1[C@@H](OC(=O)CCC(=O)O)OC2OC3(C)CC[C@H]4[C@H](C)CC[C@@H]1[C@@]24OO3` (some centres not stated), the Potency result in assay [1] and in assay [3] was “inactive” each time. The Potency in assay [6] is 2.56 µM (active); in assay [4], 3.5 nM (active); in assay [5] it was 1.9 nM (active).

In the case of `CO/N=C(/C(=O)N[C@@H]1C(=O)N2C(C(=O)O)=C(CSc3nc(C)c(CC(=O)O)s3)CS[C@H]12)c1csc(N)n1`, the Potency entry in assay [1], in assay [2], in assay [6], in assay [3], in assay [4] and in assay [5] was “inactive” in each case.

For the molecule `CN1[C@@H]2CC[C@@H]1CC(OC(=O)[C@H](CO)c1ccccc1)C2` (some centres not stated), the Potency entry in assay [2], in assay [6], in assay [3], in assay [4] and in assay [5] was “inactive” in each case.

Take `O=C1[C@@H]2C[C@@H]3C[C@H]1C[C@@](O)(C3)C2`: the Potency result in assay [1], in assay [2], in assay [3], in assay [4] and in assay [5] was “inactive” throughout.

Take `CC[C@H](C)[C@H]1O[C@]2(CC[C@@H]1C)C[C@@H]1C[C@@H](C/C=C(\C)[C@H](O[C@@H]3C[C@H](OC)[C@H](O[C@@H]4C[C@H](OC)[C@@H](O)[C@H](C)O4)[C@H](C)O3)[C@@H](C)/C=C/C=C3\CO[C@@H]4[C@H](O)C(C)=C[C@@H](C(=O)O1)[C@]34O)O2`: the Potency in assay [2] is 12.8 µM (active); in assay [6], 9.07 µM (active); in assay [5], 1690 nM (active).

As for `CC1C(=O)C(=O)C=CN1C` (configuration not stated), the Potency result in assay [1], in assay [2], in assay [6], in assay [4] and in assay [5] was “inactive” throughout.

In the case of `Cc1ccc(Nc2ncccc2C(=O)O)cc1C`, the Potency result in assay [1], in assay [2], in assay [6], in assay [3] and in assay [5] was “inactive” each time.

Consider `O=[N+]([O-])O[C@H]1CO[C@H]2[C@@H]1OC[C@H]2O`, for which the Potency result in assay [1], in assay [2], in assay [6], in assay [3] and in assay [5] was “inactive” each time.

Turning to `CN[C@H](C)CCC=C(C)C`, the Potency result in assay [1], in assay [2], in assay [6] and in assay [3] was “inactive” in each case. Besides, the Potency is 398 nM (active) in assay [4] and 47.8 nM (active) in assay [5].

On to `CN(C)CC/C=C1\c2ccccc2COc2ccc(CC(=O)O)cc21`, for which the Potency result in assay [1], in assay [2], in assay [6], in assay [3] and in assay [4] was “inactive” each time.

Consider `NC[C@@H]1O[C@H](OC2[C@@H](CO)O[C@@H](OC3[C@H](O)[C@H](N)C[C@H](N)[C@H]3OC3O[C@H](CO)[C@@H](O)[C@H](O)[C@@H]3N)[C@H]2O)C(N)[C@H](O)[C@@H]1O` (some centres not stated), for which the Potency result in assay [2], in assay [6], in assay [3] and in assay [5] was “inactive” throughout.

With `CNC1C(O)C(OC2C(NC(=O)C(O)CN)CC(N)C(OC3OC(CN)C(O)C(O)C3O)C2O)OCC1(C)O` (configuration not stated), the Potency result in assay [1], in assay [2], in assay [6], in assay [3], in assay [4] and in assay [5] was “inactive” throughout.

Turning to `NC(=O)c1ncn(C2OC(CO)C(O)C2O)c1N` (configuration not stated), the Potency entry in assay [7], in assay [8], in assay [1], in assay [2], in assay [6] and in assay [3] was “inactive” throughout. In assay [5], the Potency entry was “inactive”.

`O=C(O)c1ccc(N[C@@H]2OC[C@@H](O)[C@@H](O)[C@@H]2O)cc1`: the Potency entry in assay [1], in assay [2], in assay [6], in assay [4] and in assay [5] was “inactive” in each case.

For the molecule `Cc1onc(-c2c(F)cccc2Cl)c1C(=O)NC1C(=O)N2C1SC(C)(C)C2C(=O)O` (configuration not stated), the Potency entry in assay [1], in assay [2], in assay [6], in assay [3] and in assay [5] was “inactive” throughout.

Turning to `Nc1nc(F)nc2c1ncn2[C@@H]1O[C@H](CO)[C@@H](O)[C@H]1O`, the Potency result in assay [1], in assay [2], in assay [6], in assay [3], in assay [4] and in assay [5] was “inactive” throughout.

Regarding `COc1cccc(OC)c1C(=O)NC1C(=O)N2C1SC(C)(C)C2C(=O)O` (configuration not stated), the Potency result in assay [7], in assay [8], in assay [2], in assay [3] and in assay [5] was “inactive” each time.

`CCCCCCCCCCCCCCCC(=O)OCC(COP(=O)(O)OCC[N+](C)(C)C)OC(=O)CCCCCCCCCCCCCCC` (configuration not stated): the Potency entry in assay [1], in assay [2], in assay [6], in assay [3] and in assay [5] was “inactive” in each case.

Consider `OCCOC[C@H]1O[C@H](OCCO)[C@H](OCCO)[C@@H](OCCO)[C@@H]1OCCO` (tested in a mixture with another compound), for which the Potency entry in assay [1], in assay [2], in assay [6] and in assay [5] was “inactive” throughout.

`C/C1=C2/[N-]C(C(CC(N)=O)[C@@]2(C)CCC(=O)NCC(C)OP(=O)([O-])O[C@H]2[C@@H](O)[C@@H](n3cnc4cc(C)c(C)cc43)O[C@@H]2CO)[C@]2(C)N=C(/C(C)=C3N=C(/C=C4N=C1C(CCC(N)=O)C\4(C)C)[C@@H](CCC(N)=O)[C@]\3(C)CC(N)=O)[C@@H](CCC(N)=O)[C@]2(C)CC(N)=O.CC(=O)O.[Co]` (some centres not stated): the Potency was 56.2 µM (active) in assay [1], 2.56 µM (active) in assay [6] and 601 nM (active) in assay [5]. The Potency result in assay [2] was “inactive”.

`CCC(C(=O)O)C1OC(C(C)C(O)C(C)C(=O)C(CC)C2OC3(C=CC(O)C4(CCC(C)(C5CCC(O)(CC)C(C)O5)O4)O3)C(C)CC2C)C(C)CC1C` (configuration not stated): the Potency entry in assay [1] is “inactive”. The results for the Potency in assay [6] and in assay [3] were 0.102 µM (active) and 6.3 µM (active), respectively.

In the case of `CC(=O)OCC(=O)[C@@]1(O)CCC2C3C[C@H](C)C4=CC(=O)C=CC4(C)C3C(O)CC21C` (some centres not stated), the Potency entry in assay [1], in assay [2], in assay [6], in assay [3] and in assay [5] was “inactive” throughout.

`CC1(C)CC1C(=O)N/C(=C/CCCCSCC(N)C(=O)O)C(=O)O` (configuration not stated): the Potency result in assay [1], in assay [2], in assay [6], in assay [4] and in assay [5] was “inactive” each time.

On to `O=c1ccn(C2OC(COP(=O)(O)OC3C(CO)OC(n4ccc(=O)[nH]c4=O)C3O)C(O)C2O)c(=O)[nH]1` (configuration not stated), for which the Potency result in assay [1], in assay [2], in assay [6], in assay [3] and in assay [5] was “inactive” in each case.
